Source: PubChem BioAssay (NCI)
Values joined by “and” are separate entries in the source; they are usually repeats but may differ in a detail not shown here. Equal values may be shown once. About 83,000 compounds went through this panel and 20% of them were active in at least one assay; those are over-represented in the sample as a whole.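 The endpoint reported here, percent growth, reads 100 for growth as untreated, 0 for no net growth and -100 for all cells dead.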 Active and inactive are the calls of the source. The calls were made as follows: active = growth percent below 10; inactive = the rest.

test system: UACC-62 melanoma; experiment: NCI-60 one-dose screen, 48 h (100 = growth as untreated, 0 = no growth, -100 = all killed); conditions: 10 µM unless noted

| SMILES | growth |
| --- | --- |
| COc1ccc(/C=c2\[nH]c3nc(=O)c(N4CCOCC4)c(N)n3c2=O)cc1 | 67.5% [100 µM] (inactive) and 26% [100 µM] (inactive) |
| COc1cc(-c2nc(SC)nc3c2CCc2ccccc2-3)cc(OC)c1OC | 42.6% [100 µM] (inactive) and 23.7% [100 µM] (inactive) |
| O=C1c2cccnc2-c2nccc3ccnc1c23 | -95.5% [100 µM] (active) and -100% [100 µM] (active) |
| Cc1cc(N(CCC#N)CCC#N)ccc1/C=N/NC(=O)c1cc(Cl)ccc1O | 46.2% [100 µM] (inactive) and 8.92% [100 µM] (active) |
| CCCCCCSC[C@H](OC(C)=O)[C@@H](OC(C)=O)[C@@H](OC(C)=O)[C@@H](COC(C)=O)OC(C)=O | 51.3% [100 µM] (inactive) and 71.8% [100 µM] (inactive) |
| O=C(Cc1nc2ccc(C(=O)c3ccccc3)cc2[nH]c1=O)C(=O)Nc1ccccc1[N+](=O)[O-] | 30.2% [100 µM] (inactive) and -20.2% [100 µM] (active) |
| O=C(O)COc1cc(-c2ccccc2F)nc2cc3c(cc12)OCO3 | 83.2% [100 µM] (inactive) and 64.8% [100 µM] (inactive) |
| CC(=Nc1ccncc1)C(C)=Nc1ccncc1 | -98.5% [100 µM] (active) and -100% [100 µM] (active) |
| N#CC(=S)Nc1ccc(F)cc1 | 8.57% [100 µM] (active) and 0.965% [100 µM] (active) |
| COc1ccc2c(C)cc(N/N=C/c3ccc(C)s3)nc2c1 | -86.5% [100 µM] (active) and -100% [100 µM] (active) |
| O=C1c2ccccc2-c2c1c1ccccc1c(=O)n2CCO | -21.8% [100 µM] (active) and -78.7% [100 µM] (active) |
| O=C1CC(c2ccccc2)NCCCCN2CC(CN1)C(C(O)c1ccccc1)C2=O (stereo not drawn) | 72.5% [100 µM] (inactive) and 81.1% [100 µM] (inactive) |
| COC(=O)C(=O)C(C(=O)C(=O)Nc1ccccc1OC)c1nc2ccc([N+](=O)[O-])cc2[nH]c1=O (stereo not drawn) | 41.9% [100 µM] (inactive) and 22.7% [100 µM] (inactive) |
| CC(C)CCCC(C)[C@H]1CC[C@H]2[C@@H]3CC[C@H]4C[C@@H](CCC=C(c5cc(Cl)c(O)c(C(=O)O)c5)c5cc(Cl)c(O)c(C(=O)O)c5)CC[C@]4(C)[C@H]3CC[C@]12C (stereo partly drawn) (tested in a mixture with another compound) | 72.7% [50 µM] (inactive) and 21% [50 µM] (inactive) |
| CO/C(N)=C(\C#N)N=Cc1ccc2ccccc2c1 | -20.4% [100 µM] (active) and 1.77% [100 µM] (active) |
| C/C=C1\NC(=O)[C@H]2CSSCCC=C[C@H](CC(=O)N[C@H](C(C)C)C(=O)N2)OC(=O)[C@H](C(C)C)NC1=O | -83.2% [0.1 µM] (active) and -98.1% [0.1 µM] (active) |
| Cc1ccc(OCC2OC(n3cnc4nc(Cl)nc(Cl)c43)CC2Oc2ccc(C)cc2)cc1 (stereo not drawn) | -72.2% [100 µM] (active) and -100% [100 µM] (active) |
| CC(C)(C)c1cc(C2COC(=O)COCCOCC(=O)OCCOCCO2)cc(C(C)(C)C)c1O (stereo not drawn) | 24.1% [100 µM] (inactive) and -65.6% [100 µM] (active) |
| COc1ccc2c(=O)c(-c3cc4c(cc3OC)OCO4)coc2c1 | 30.1% [100 µM] (inactive) and 25.3% [100 µM] (inactive) |

| SMILES | growth |
| --- | --- |
| Cc1cc(S(=O)(=O)O)c(NC(=O)c2oc3cc(O)ccc3c(=O)c2C)cc1Cl | 85.1% [100 µM] (inactive) and 89.4% [100 µM] (inactive) |
| O[C@H]1[C@H](O)[C@@H](Cn2nnc(-c3ccccc3)c2-c2ccccc2)OCO[C@@H]1Cn1nnc(-c2ccccc2)c1-c1ccccc1 | -77.8% [100 µM] (active) |
| Cc1ccc(/C=N/Nc2ccccn2)s1 | 74.5% [100 µM] (inactive) and 87.7% [100 µM] (inactive) |
| COc1ccc(C2c3cc4c(c(OC)c3CC3OCC(=O)C32)OCO4)cc1OC (stereo not drawn) | 26% [100 µM] (inactive) and 3.65% [100 µM] (active) |
| CCC/C(Cl)=N/OC(=O)Nc1cccc(F)c1 | -86.8% [100 µM] (active) and -100% [100 µM] (active) |
| CCCCCC(O)(CCCCC)CCCCCCCCC1=C(O)c2ccccc2C(=O)C1=O | -74.8% [100 µM] (active) and -14.4% [100 µM] (active) |
| N#Cc1c(N)oc(-c2cccc([N+](=O)[O-])c2)c1C#N | -82.9% [100 µM] (active) and -75% [100 µM] (active) |
| Cc1ccc(NC(=O)/C(=N\NC(N)=O)c2c(O)c3ccccc3[nH]c2=O)cc1 | 87% [100 µM] (inactive) and 83% [100 µM] (inactive) |
| O=c1c2ccccc2nc(-c2ccccc2)n1/N=C/c1ccccc1[N+](=O)[O-] | 54.7% [100 µM] (inactive) and 24.5% [100 µM] (inactive) |
| CCCCCCCCOC(=O)C12Oc3ccc(-c4ccc5c(c4O)C(O)=C4C(=O)CC(C)C(O)C4(C(=O)OCCCCCCCC)O5)c(O)c3C(O)=C1C(=O)CC(C)C2O (stereo not drawn) | -66.7% [100 µM] (active) and -97.2% [100 µM] (active) |
| CC1(C)S[C@H](CN)N[C@H]1C(=O)OC(c1ccccc1)c1ccccc1 | 34.2% [100 µM] (inactive) and -100% [100 µM] (active) |
| O=C(NC1=NC2C=CC([N+](=O)[O-])=CC2S1)C(=O)Nn1c(=S)[nH]c2ccccc2c1=O (stereo not drawn) | -8.33% [100 µM] (active) and 16.8% [100 µM] (inactive) |
| COc1ccc2nc(NC(=O)/C(C#N)=C/c3ccccc3)sc2c1 | 36.9% [100 µM] (inactive) and 15.8% [100 µM] (inactive) |
| CCn1c2c(c3ccccc3c1=O)C(=O)c1ccccc1-2 | 62.3% [100 µM] (inactive) and 2.6% [100 µM] (active) |
| CC(C)C1OC(N)=C(C#N)C1(C#N)C#N (stereo not drawn) | 55.5% [100 µM] (inactive) and 25.9% [100 µM] (inactive) |
| O=C1NC(N/N=C\C(O)C(O)C(O)C(O)CO)=N/C1=C\c1ccc(Cl)cc1 (stereo not drawn) | -24.3% [100 µM] (active) and -100% [100 µM] (active) |
| COc1ccc2cc1Oc1ccc(cc1)C[C@@H]1c3cc(c(OC)cc3CCN1C)Oc1c(OC)c(OC)cc3c1[C@H](C2)N(C)CC3 | 20.3% [100 µM] (inactive) and -83.9% [100 µM] (active) |
| CC(C)=CC(O)C/C(C)=C/CC/C(C)=C/CCC1(C)C(CCCO)/C(=C(/C)C=O)CCC1(C)O (stereo not drawn) | -21.5% [100 µM] (active) and 2.9% [100 µM] (active) |
| N#Cc1nc(C(F)(F)F)oc1N | 57.6% [100 µM] (inactive) and 93.3% [100 µM] (inactive) |
